This is a sample that favours compounds with a hit; in the whole collection about 13% have one here.
Lassa entry inh = qHTS for Inhibitors of binding or entry into cells for Lassa Virus | Lassa virus pseudotype entry inhibition, cell reporter | Potency, µM (top dose mostly 37.9 µM), for inactives: top-dose activity change, negative = inhibition, usual class: inhibitors | 300,000 tested, 1.2% active; calls by dose curve; tested in HEK293 cells; further: potency means the concentration at half of the fitted maximal effect; on the % scale 0 is the no-effect control and ±100 the full control effect; nearly all actives have a fitted effect of over 50% in size
MARV entry inh = qHTS for inhibitors of binding or entry into cells for Marburg Virus | AID 540276, 2011 | Potency, µM (doses to about 37.8 µM), for the others: at the top dose activity change, negative = inhibition, hits mostly inhibitors | 300,000 tested, 1.8% active | Marburg virus pseudotyped entry inhibition, cell reporter; calls by dose curve; tested in HEK293 cells; further: potency means the concentration at half of the fitted maximal effect; on the % scale 0 is the no-effect control and ±100 the full control effect
FMDV antiviral = High Throughput Screening for Foot and Mouth Disease Virus Antivirals; Potency, µM (series often up to 57.9 µM), inactives show at the highest dose activity change, negative = inhibition, usual class: inhibitors; FMDV antiviral cell-based qHTS; 410,000 tested, 1.2% active; calls by dose curve; tested in HEK293T cells; further: read-out not given here; potency means the concentration at half of the fitted maximal effect; on the % scale 0 is the no-effect control and ±100 the full control effect; nearly all actives have a fitted effect of over 45% in size
HCV inhibitor = qHTS Assay for Inhibitors of Hepatitis C Virus (HCV); Potency, µM (series often up to 41.8 µM), inactives show at the top dose activity change, negative = inhibition, usual class: inhibitors; Huh7.5.1 HCVcc-Cre infection, luciferase reporter, 44 h; 340,000 tested, 3.4% active; active means well fitted inhibition curve with a large enough effect; inconclusive means small, poorly fitted or top-dose-only effect, or another doubt; inactive means no such curve, though single readings can be large or run the other way; further: potency means the concentration at half of the fitted maximal effect; on the % scale 0 is the no-effect control and ±100 the full control effect
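Cells seeded at 1,000/well and cultured 4 h, then compounds added followed by HCVcc-Cre virus (~0.5 moi). After 44 h further culture, luciferase substrate was added, plates held 15 min at room temperature, and luminescence read for 15 sec.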
Shiga inhibitor = A qHTS for Small Molecule Inhibitors of Shiga Toxin. Vero cells, Shiga toxin protein synthesis inhibition reporter. inhibition, % at 38.7 µM. 290,000 tested, 9.2% active. AID 2315, 2010; in the data active means inhibition mostly above about 28%, no sharp cut-off; inactive means mostly below about 43%; further: 0% is about no effect
Cycloheximide cs = Cycloheximide Counterscreen for Small Molecule Inhibitors of Shiga Toxin. cell reporter, cycloheximide protein synthesis inhibition counterscreen. max response, %. 300,000 tested, 12% active. AID 2314, 2010; in the data active means max response mostly above about 13%, no sharp cut-off; inactive means mostly below about 14%; further: read at 38.3 µM for the half of the compounds with a filed dose; 0% is about no effect
Active calls of the source: *; ? = inconclusive; / = no result given; [ ] = dose if it differs, or a comment.

SMILES	Lassa entry inh	MARV entry inh	FMDV antiviral	HCV inhibitor	Shiga inhibitor	Cycloheximide cs
N#C/C(=N\O)c1nc(-c2ccccc2)cs1	0.9%	9.5%	1.4%	20.0%	9.2	-2.5
C#CCOCCOCCOCCNc1nc(N2CCN(C(=O)C(Cc3cc4ccccc4[nH]3)n3cc(C(N)C(C)CC)nn3)CC2)nc(N2CCN(C(=O)C(Cc3cc4ccccc4[nH]3)n3cc(C(N)C(C)CC)nn3)CC2)n1 (configuration not stated)	/	/	-11.8%	-2.5%	-7.9	-2.0
COc1ccc(OCc2nc(C#N)c(N3CCN(c4ccc(OC)cc4)CC3)o2)cc1	/	/	-14.1%	?	32.0	6.4
CC(=O)c1cccc(N=Nc2c(C)[nH]c3ccccc23)c1	17.2%	-15.0%	46.3%	?	93.3*	49.6*
COc1cccc([C@@H]2Oc3ccc(OC)cc3C(=O)[C@H]2OC(=O)NCc2ccc3c(c2)OCO3)c1	-2.1%	31.0%	/	-2.6%[8.37 µM]	83.7*	63.6*
CN(C)CCCNc1cc(C(C)(C)C)nc2c(-c3ccccc3)cnn12	?	?	5.0%	?	61.4*	46.7*
O=C(N=Nc1c(O)[nH]c2ccccc12)c1cc(NS(=O)(=O)c2cccs2)cc(NS(=O)(=O)c2cccs2)c1	-13.6%	-15.8%[46.1 µM]	-7.6%	-21.1%	-6.7	-6.9
COc1ccc(NC(=O)CSc2nccn2Cc2ccco2)c(OC)c1	?	?	5.6%	-16.9%	43.6*	25.4*
Cc1ccc(OCc2cc(C(=O)NC3CCOC3)no2)cc1C (configuration not stated)	/	/	30.2%	-2.7%	25.2*	20.2*
COc1cc(OC)cc(C(=O)NC(C(=O)NCCN(C)C)C23CC4CC(CC(C4)C2)C3)c1 (configuration not stated)	-13.9%	?	0.0%	10µM*	-20.2	-7.1
Cc1ccc(NC(=O)NCc2cccnc2)cc1C	21.7%[46.1 µM]	-14.6%[46.1 µM]	1.3%	3.2%	11.0	9.3
CC(=O)OC[C@H]1O[C@@H](Sc2cccc3cccnc23)[C@H](OC(C)=O)[C@@H](OC(C)=O)[C@H]1OC(C)=O	-21.0%	5.4%	-10.2%	32.7%	29.6	6.3
Cc1ccc(C(=O)N(Cc2cc3ccc(F)cc3nc2N2CCC(O)CC2)CC2CCCO2)cc1 (configuration not stated)	/	/	-6.3%	/	/	/
Cc1ccc(Cn2ncc3c(N4CCCC4)ncnc32)cc1	-0.2%	-1.6%	-24.7%	?	1.5	7.7
CCOc1ccc(CCN2C(=S)N([C@@H](CC(C)C)CN3CCC[C@@H]3CN3C(=S)NC[C@@H]3CC(C)C)C[C@@H]2CC(C)C)cc1	/	/	-24.2%	/	/	/
CCOC(=O)c1cnc2ccc(C)cc2c1Nc1ccc(N2CCOCC2)cc1	?	?	0.0%	?	-7.2	6.2
COCCCNC(=O)CN(Cc1ccccc1)S(=O)(=O)c1ccccc1	/	/	-9.1%	-1.8%	-4.0	1.6
O=C(c1ccccc1)c1cc2ccccc2o1	-0.1%	?	35.8%	0.5%	79.8*	37.8*
O=C(Nc1ccccc1-c1nc2ccccc2s1)c1ccco1	-13.2%	-16.3%	-29.8%	3.98µM*	105.9*	38.6*
Cc1nc(N)sc1C(=O)NN	-6.6%	-1.2%[46.1 µM]	0.3%	4.0%	82.0*	23.1*
O=C(O)CN1C(=O)/C(=C\c2cc(Br)ccc2OCc2ccccc2Cl)SC1=S	?	-26.0%[46.1 µM]	-16.4%	-16.4%	77.3*	41.8*
Nc1cccc(N2C(=O)c3cccc4c(N)ccc(c34)C2=O)c1	/	/	-13.1%	-4.2%	-8.7	-4.3
C[C@]1(C(=O)O)[C@@H]2CC[C@@H](O2)[C@@]1(C)C(=O)O	/	4.11µM*	/	/	/	/
C=CCc1ccc(OCc2ccc(C(=O)OC)o2)c(OC)c1	?	?	0.3%	-6.9%	86.9*	62.6*
O=C(c1cc(-c2cccs2)on1)N1CCN(C(c2ccccc2)c2ccccc2)CC1	?	?	-21.0%	2.82µM*	-1.6	6.7
SMILES	Lassa entry inh	MARV entry inh	FMDV antiviral	HCV inhibitor	Shiga inhibitor	Cycloheximide cs
N#C/C(C(=O)N1CCCCC1)=C1/N=C(N)c2ccccc21	?	?	47.6%	-15.1%	37.2	15.8*
O=C(NCc1cccnc1)Nc1ccc(Cl)c(Cl)c1	/	/	71.6%	-11.2%	58.8*	25.9*
COc1cccc(CNc2ncnc3onc(C)c23)c1	-7.8%[46.1 µM]	/	?	/	/	/
Oc1c(Cl)cc(CN2CCOCC2)c2cccnc12	/	/	-25.1%	2.51µM*	/	/
O=C(CSc1ccc2ccccc2n1)Nc1ccc(N2CCOCC2)cc1	0.5%	-29.2%[46.1 µM]	22.0%	?	48.5*	30.7*
Cc1cccc(C)c1N(CC(=O)N(C)Cc1ccccc1)S(C)(=O)=O	/	/	-5.6%	6.8%	/	-2.8
CCOc1ccccc1NC(=O)C(OC(=O)c1ccccc1NS(=O)(=O)c1cccs1)c1ccccc1 (configuration not stated)	?	?	-0.9%	-21.6%	2.3	0.9
Cc1ccc(S(=O)(=O)Nc2ccc(C(=O)NCc3ccncc3)cc2)cc1	-9.0%	0.8%	8.3%	11.5%	-35.9	1.5
CC(c1nnc(SCn2nnc3ccccc3c2=O)n1-c1ccc(Cl)cc1)N(C)C (configuration not stated)	-2.1%	25.6%	/	4.9%	24.2	-2.5
COc1ccc(C)cc1-n1c(=O)c2ccccc2c2ccccc2c1=O	-26.5%	-0.5%[46.1 µM]	25.1µM*	5.3%	-7.2	14.3
Cc1ccc(S(=O)(=O)Nc2cccc(C(=O)NCc3cccnc3)c2)cc1F	?	-28.3%	-4.6%	?	/	/
O=C(CCS(=O)(=O)c1ccccc1)Nc1ncc([N+](=O)[O-])s1	14.7%[46.1 µM]	-7.1%[46.1 µM]	31.1%	5.6%	6.5	-0.9
O=C(N/N=C/C=C/c1ccccc1)c1ccccc1Br	-0.5%	-1.4%	40.9%	22.4%	40.6	26.1*
O=C(/C=C/c1ccco1)NCCc1ccc(F)cc1	19.4%[46.1 µM]	18.1%[46.1 µM]	22.0%	-19.5%	55.6*	57.1*
COc1cccc2cc(-c3ccnc(N)n3)oc12	-18.6%	0.3%	39.1%	-22.6%	106.7*	32.7*
Cn1c(NCc2cccc(Br)c2)nc2ccccc21	-16.5%	?	24.3%	-27.3%	25.7*	13.0*
C=CCOc1cccc(C2/C(=C(\O)c3ccc4c(c3)OCCO4)C(=O)C(=O)N2Cc2cccnc2)c1 (configuration not stated)	2.7%[46.1 µM]	4.7%[46.1 µM]	-1.1%	4.3%	19.4	-1.8
O=C(NCc1ccccn1)c1ccc2ccccc2n1	-2.5%	23.1%	13.6%	13.9%	2.7	-1.9
Cc1ccc(C(=O)NC=C(Cl)Cl)cc1	-23.7%	?	35.0%	12.2%	84.0*	26.4*
CC(C)(C)SCCNC(=O)c1ccc(CN2CCc3ccccc3C2)cc1	-24.4%	-18.3%	-0.1%	-30.0%	53.5*	44.0*
COc1ccc(C(=O)Nc2cccc3c2CCCC3)cc1	/	/	0.0%	-24.9%	9.4	13.1
CCCn1c(SCC(=O)NNC(=O)c2ccc(OC)cc2)nnc1C(C)C	-0.6%	7.3%[46.1 µM]	-11.1%	15.6%	20.0	0.5
CCCc1noc2c1C(c1cc(Br)ccc1F)C(C#N)=C(N)N2 (configuration not stated)	/	/	-15.8%	?	-3.3	-5.6
CNC(=O)CSc1nc(SC)ns1	-6.9%	24.4%[46.1 µM]	7.4%	9.9%	-4.8	-1.8
CCN1c2ccccc2NC2C1C(C(C)=O)C(=O)N2c1ccc(Cl)cc1 (configuration not stated)	?	?	/	10µM*	-8.7	-0.8
CSc1ccccc1OCc1cc(C(=O)N2CCN(c3ccccc3)CC2C)no1 (configuration not stated)	?	-13.4%	5.8%	?	98.7*	57.0*

Screening data (PubChem)
